The source of these data is PubChem BioAssay (NCATS).

Structures are written as SMILES. Records with an inconclusive call do not appear. Values without a mark were called inactive. Active and inactive are the calls of the source. Calls follow the shape of the full dose curve. Peptide text beside a SMILES is read from it. Some results are limits rather than exact numbers.
Potency is read from the fitted curve at half-maximal effect.

The assay in a line: Cell Viability - HepG2 (AID 433).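 Also: potency for ATP loss meaning cytotoxicity.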 Conditions: qHTS. From the text: NIH Chemical Genomics Center [NCGC]
NIH Molecular Libraries Screening Centers Network [MLSCN]
National Institutes of Environmental Health Sciences [NIEHS]
National Toxicology Program [NTP]
We have developed a 1536-well cell-based assay for quantitative high throughput screening (qHTS) against a number of cell lines to determine in vitro cytotoxicity of small molecules. This particular assay uses the HepG2 cell line which is derived from hepatocellular carcinoma.
NCGC Assay Protocol Summary:
The CellTiter-Glo luminescent cell viability assay (Promega) is a homogeneous method to measure the number of viable cells in culture. The end point readout of this assay is based on quantitation of intracellular ATP, an indicator of metabolic activity, using the luciferase reaction. Luciferase catalyzes the oxidation of beetle Luciferin to oxyluciferin and light in the presence of ATP. The luminescent signal is proportional to amount of ATP present.
Using the CellTiter-Glo luminescent cell viability assay, the amount of cellular ATP was measured in the HepG2 cell line with complete culture medium following compound treatment for 40 hours. The assay was performed in opaque white Kalypsys 1536-well plates. In the screen, tamoxifen and doxorubicin were used as positive controls. Library compounds were measured for their ability to cause acute toxicity in the cell line, as reflected by a decrease in intracellular ATP levels, in a concentration-dependent manner. Data were normalized to the controls for basal activity (DMSO only) and 100% inhibition (100 uM tamoxifen). AC50 values were determined from concentration-response data modeled with the standard Hill equation.
qHTS protocol fo CellTiter Glo HepG2 cellular assay
[Step] [Parameter] [Value] [Description]
1. Reagent; 5 uL; 1500 HepG2 cells/well
2. Time; 5 hr; 37 °C incubation
4. Controls; 23 nL; Tamoxifen 0.34 uM to 100 uM & Doxorubicin 0.02 nM to 100 uM
5. Time; 40 hr; 37 °C incubation
6. Reagent; 5 uL; CellTiter Glo reagent
7. Time; 20 min; Room Temperature
8. Detection; Luminescence; Viewlux plate reader
Keywords: cell viability, cytotoxicity, HepG2 cell line, luminescence, NTPHTS, NTPHTS_NCGC, NIEHS, EPA, DSSTox, MLSMR, MLSCN, NIH Roadmap, qHTS, NCGC
(qHTS replaces the single test concentration by a dilution series.)
Take `Nc1ccc(S(N)(=O)=O)cc1`: the Potency is more than 92 µM. Take `NS(=O)(=O)c1cc(C(=O)O)c(NCc2ccco2)cc1Cl`: the Potency was more than 92 µM. In the case of `CCCc1cc(=O)[nH]c(=S)[nH]1`, the Potency is more than 92 µM. For `CC(=O)Nc1ccc(O)cc1`, the Potency was more than 92 µM. For `CN(C)c1ccc2nc3ccc(=[N+](C)C)cc-3sc2c1` the value was 4.17 µM (active); for `COc1c2occc2cc2ccc(=O)oc12`, more than 92 µM.

Consider `CCCCC(CC)COC(=O)C(C#N)=C(c1ccccc1)c1ccccc1` (configuration not stated), for which the Potency is more than 92 µM. For `c1ccc2[nH]c(-c3cscn3)nc2c1` the value was more than 92 µM; for `CCc1nc(N)nc(N)c1-c1ccc(Cl)cc1`, 1.05 µM (active); for `Cc1ccc(C)c(OCCCC(C)(C)C(=O)O)c1`, more than 92 µM.

For the compound `CS(=O)(=O)OCCCCOS(C)(=O)=O`, the Potency is more than 92 µM. In the case of `COC(=O)[C@H](Cc1ccccc1)NC(=O)[C@@H](N)CC(=O)O` (H-Asp-Phe-OMe), the Potency was more than 92 µM.
